Drawing on PubChem BioAssay (NCI), this text covers growth for eight compounds.

Among the test systems are DU-145 prostate; K-562 leukemia; MALME-3M melanoma; MDA-MB-231 breast; RXF 393 renal; SF-268 CNS; SF-295 CNS; SF-539 CNS; UACC-257 melanoma; M14 melanoma; HCT-15 colon; HT29 colon; SNB-75 CNS; SNB-19 CNS; U251 CNS; PC-3 prostate; SK-MEL-5 melanoma; UACC-62 melanoma; LOX IMVI melanoma; SK-MEL-28 melanoma.
Holding throughout (test): NCI-60 one-dose screen, 48 h (100 = growth as untreated, 0 = no growth, -100 = all killed)
Common to all, as to details: 10 µM

Each structure is given as a SMILES string. About 83,000 compounds went through this panel and 20% of them were active in at least one assay; those are over-represented in the sample as a whole.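 96-well plates, one dose, 48 hours. Percent growth reported; active if below 10.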 Unmarked numbers belong to inactive results. Active and inactive are the calls of the source.

For `CN(C1c2ccccc2Oc2ccccc21)S(=O)(=O)c1cc(Cl)ccc1Cl`, the growth in the assay with DU-145 prostate was 78.2%; in the assay with K-562 leukemia, 14.9%; with MALME-3M melanoma, 54.3%; in the assay on MDA-MB-231 breast, 69.7%; in the assay on RXF 393 renal it was 73.5%; with SF-268 CNS it was 68.6%. In addition, the growth is 29.1% with SF-295 CNS; 60.6% in the assay on SF-539 CNS; 63.6% in the assay with UACC-257 melanoma; 39.2% in the assay with M14 melanoma; 33.8% in the assay on HCT-15 colon; 20.5% in the assay on HT29 colon. Also, the growth in the assay with SNB-75 CNS was 56.2%; in the assay with SNB-19 CNS, 65.7%; with U251 CNS it was 43.8%; in the assay on PC-3 prostate, 54.5%; in the assay with SK-MEL-5 melanoma it was 39.3%; with UACC-62 melanoma it was 32.6%. The growth is 50.3% in the assay on LOX IMVI melanoma and 67% with SK-MEL-28 melanoma.
Consider `COc1ccccc1S(=O)(=O)Nc1ccc2c(c1)CN(C)C(=O)N2`, for which the growth with DU-145 prostate is 77.8%; in the assay on K-562 leukemia it was 28.6%; in the assay on MALME-3M melanoma it was 32.2%; with MDA-MB-231 breast, 54.7%; in the assay on RXF 393 renal, 73.3%; in the assay with SF-268 CNS it was 72.9%. The growth was 5.34% (active) in the assay with SF-295 CNS; 50.1% in the assay on SF-539 CNS; 33.8% with UACC-257 melanoma; 47.8% with M14 melanoma; 40.8% with HCT-15 colon; 22.8% in the assay with HT29 colon. Further, the growth was 17.5% in the assay with SNB-75 CNS; 54.1% in the assay on SNB-19 CNS; 50% in the assay on U251 CNS; 35.3% with PC-3 prostate; 40.5% in the assay with SK-MEL-5 melanoma; 29.3% with UACC-62 melanoma. Besides, the growth in the assay on LOX IMVI melanoma is 29.1%; in the assay on SK-MEL-28 melanoma, 48.9%.
Consider `Cc1cc(C)c2c(Nc3ncnc4c3sc3nc(C)cc(C)c34)n[nH]c2n1`, for which the growth in the assay on DU-145 prostate is 113%; in the assay with K-562 leukemia it was 93.2%; with MALME-3M melanoma, 94.2%; in the assay on MDA-MB-231 breast it was 99.4%; in the assay on RXF 393 renal it was 97.6%; in the assay on SF-268 CNS, 103%. Moreover, the growth was 91.3% with SF-295 CNS; 100% with SF-539 CNS; 100% in the assay with UACC-257 melanoma; 99% in the assay with M14 melanoma; 93.2% with HCT-15 colon; 102% in the assay on HT29 colon. Besides, the growth was 94.4% with SNB-75 CNS; 95.8% in the assay on SNB-19 CNS; 99.4% in the assay with U251 CNS; 88.4% in the assay on PC-3 prostate; 99.1% with SK-MEL-5 melanoma; 95.4% with UACC-62 melanoma. The growth is 95.5% in the assay with LOX IMVI melanoma and 94.5% in the assay with SK-MEL-28 melanoma.
For `N#Cc1ncc(-c2cc(F)ccc2F)c(NC2CCCCCC2)n1`, the growth was 97.8% in the assay with DU-145 prostate; 90.2% with K-562 leukemia; 114% in the assay on MALME-3M melanoma; 60.7% in the assay with MDA-MB-231 breast; 82.8% in the assay on RXF 393 renal; 60% with SF-268 CNS. Also, the growth with SF-295 CNS is 69.1%; with SF-539 CNS it was 79.7%; in the assay with UACC-257 melanoma, 81.8%; with M14 melanoma, 104%; in the assay on HCT-15 colon, 82.8%; in the assay on HT29 colon, 94.7%. For the same compound, the growth is 67.3% in the assay on SNB-75 CNS; 64% in the assay with SNB-19 CNS; 9.98% (active) in the assay with U251 CNS; 60.7% in the assay on PC-3 prostate; 84.9% in the assay on SK-MEL-5 melanoma; 60.9% in the assay on UACC-62 melanoma. For the same compound, the growth with LOX IMVI melanoma is 80.6%; in the assay on SK-MEL-28 melanoma, 80.8%.
On to `S=c1c2ncccc2c(-c2ccccn2)nn1Cc1ccccn1`, for which the growth is 111% with DU-145 prostate; 95.6% in the assay on K-562 leukemia; 89.6% with MALME-3M melanoma; 112% in the assay on MDA-MB-231 breast; 114% in the assay with RXF 393 renal; 108% in the assay on SF-268 CNS. In addition, the growth was 96% with SF-295 CNS; 99.7% in the assay with SF-539 CNS; 95.6% with UACC-257 melanoma; 89.9% in the assay on M14 melanoma; 98.9% in the assay with HCT-15 colon; 93.7% in the assay with HT29 colon. Also, the growth in the assay on SNB-75 CNS was 77.1%; in the assay on SNB-19 CNS it was 103%; in the assay with U251 CNS, 95%; in the assay with PC-3 prostate, 73.8%; with SK-MEL-5 melanoma it was 105%; in the assay on UACC-62 melanoma, 104%. In addition, the growth with LOX IMVI melanoma was 94.8%; with SK-MEL-28 melanoma it was 117%.
For the compound `NC(=O)c1ccc(Br)o1`, the growth was 109% with DU-145 prostate; 105% in the assay with K-562 leukemia; 109% with MALME-3M melanoma; 101% in the assay on MDA-MB-231 breast; 112% in the assay with RXF 393 renal; 101% with SF-268 CNS. For the same compound, the growth in the assay with SF-295 CNS was 97.4%; in the assay on SF-539 CNS, 96.5%; with UACC-257 melanoma, 114%; in the assay with M14 melanoma, 108%; with HCT-15 colon, 94.1%; with HT29 colon, 95.7%. For the same compound, the growth with SNB-75 CNS was 95.3%; with SNB-19 CNS it was 109%; in the assay with U251 CNS it was 105%; with PC-3 prostate it was 102%; with SK-MEL-5 melanoma, 102%; with UACC-62 melanoma it was 101%. Also, the growth is 98.1% in the assay with LOX IMVI melanoma and 107% with SK-MEL-28 melanoma.
As to `COc1cccc2c1C(=O)c1c(O)c3c(c(O)c1C2=O)C[C@@](O)(C(=O)COC(=O)c1ccccc1)C[C@@H]3OC1CC(N)C(O)C(C)O1` (stereo not given in full), the growth in the assay with DU-145 prostate is -87.6% (active); with K-562 leukemia, -73.7% (active); in the assay on MALME-3M melanoma, -88.4% (active); with MDA-MB-231 breast, -82% (active); in the assay on RXF 393 renal it was -80.3% (active); in the assay with SF-268 CNS it was -65.6% (active). Moreover, the growth in the assay with SF-295 CNS was -91.2% (active); in the assay on SF-539 CNS, -94.7% (active); in the assay on UACC-257 melanoma, -91.3% (active); in the assay on M14 melanoma, -69.9% (active); in the assay on HCT-15 colon, -72% (active); in the assay on HT29 colon, -95.1% (active). Besides, the growth was -84.3% (active) in the assay on SNB-75 CNS; -75.4% (active) in the assay with SNB-19 CNS; -95.4% (active) with U251 CNS; -95.6% (active) with PC-3 prostate; -97.2% (active) with SK-MEL-5 melanoma; -97% (active) with UACC-62 melanoma. Besides, the growth with LOX IMVI melanoma was -87.1% (active); with SK-MEL-28 melanoma, -88.9% (active).
For the compound `Cc1ccc(-n2nnc3c(sc4ccccc43)c2=O)cc1`, the growth in the assay on DU-145 prostate was 33.7%; in the assay on K-562 leukemia it was 80.3%; in the assay on MALME-3M melanoma, 68.1%; with MDA-MB-231 breast, 40.9%; with RXF 393 renal it was 59.9%; with SF-268 CNS, 39.8%. Besides, the growth was 27.3% in the assay on SF-295 CNS; 57.2% in the assay on SF-539 CNS; 83% in the assay with UACC-257 melanoma; 83.1% in the assay with M14 melanoma; 89.3% in the assay on HCT-15 colon; 5.36% (active) in the assay on HT29 colon. Also, the growth in the assay on SNB-75 CNS is 31.4%; with SNB-19 CNS it was 44.2%; in the assay on U251 CNS it was 18%; in the assay on PC-3 prostate, 61.7%; with SK-MEL-5 melanoma, 76.9%; in the assay on UACC-62 melanoma, 85.4%. In addition, the growth in the assay on LOX IMVI melanoma is 39.3%; with SK-MEL-28 melanoma it was 89.9%.
